Bioassay records (PubChem BioAssay)
Compounds with a hit are over-represented: about 19% of the library has one in this group of screens.
KB-3-1 cytotox – KB-3-1 parental cell cytotoxicity; KB-3-1 viability, CellTiter-Glo ATP luminescence, 72 h; Potency, µM (series often up to 46.1 µM), usual class: cytotoxic; 400,000 tested, 1.4% active; note: nearly all actives have a fitted effect of over 60% in size
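Using CellTiter-Glo luminescence, growth of non-resistant KB-3-1 adenocarcinoma cells is assessed 72 h after pin-tool compound addition at 37 °C. Normalized responses across the concentration series yield fitted curves.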
TDP1 cell CPT – DT40-hTDP1 cell growth loss with CPT; chicken DT40 Tdp1-/-;hTDP1 cells + 20 nM CPT, ATP luminescence, 48 h; AID 686979; Potency, µM (titrated, usually from 46.2 µM), actives largely listed as inhibitors; 420,000 tested, 12% active; note: nearly all actives have a fitted effect of over 55% in size
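Chicken DT40 Tdp1-/- cells complemented with human TDP1, 400 cells/well, exposed to compounds plus 20 nM camptothecin for at least 48 h at 37 C; viability read as ATP content by CellTiter-Glo luminescence.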
KB-V1 MDR tox – KB-V1 MDR subline cytotoxicity. KB-V1 MDR cells viability, CellTiter-Glo, 72 h. Potency, µM (titrated, usually from 46.1 µM), most hits filed as cytotoxic. 400,000 tested, 3.4% active. AID 1347076; note: nearly all actives have a fitted effect of over 60% in size
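Cytotoxicity via CellTiter-Glo luminescence after 72 h compound exposure at 37 degrees C. Cells: drug-selected KB-V1 line, DMEM phenol-red free plus 10% FBS. Compounds tested at multiple concentrations; normalized data fitted to concentration-effect curves.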
DT40 TDP1 no CPT – qHTS for Inhibitors of human tyrosyl-DNA phosphodiesterase 1 (TDP1): qHTS in cells in absence of CPT | DT40 Tdp1-/- hTDP1 cells, no CPT, ATP luminescence, 48 h | Potency, µM (series often up to 46.2 µM), actives largely listed as inhibitors | 420,000 tested, 15% active; note: nearly all actives have a fitted effect of over 55% in size
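A cellular qHTS used chicken DT40 cells lacking endogenous Tdp1 but carrying stably transfected human TDP1. Compounds were applied without camptothecin, and cell growth kinetics were judged by ATP-dependent luminescence after ≥48 hr.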
HT1080 IDH1KD tx – HT-1080 IDH1 knockdown cell toxicity (counter line); Potency, µM (doses to about 46.1 µM), most hits filed as cytotoxic; 360,000 tested, 2% active; HT-1080 IDH1 knockdown viability, ATP luminescence, 48 h; AID 686971
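Assay cells: HT-1080 with IDH1 knockdown, 750 per well, RPMI/5% FBS. Exposure: 48 h at 37 °C following 2 h pre-incubation. Read: CellTiter-Glo luminescence; fitted concentration-response, curve class assigned.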
HT1080NT lethal – kills 2HG-producing HT-1080-NT fibrosarcoma cells. 360,000 tested, 1.6% active. HT-1080-NT fibrosarcoma viability, CellTiter-Glo ATP luminescence, 48 h. Potency, µM (titrated, usually from 46.1 µM), hits mostly cytotoxic;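 note: NT is the 2HG producing partner of a matched IDH1 knockdown line; nearly all actives have a fitted effect of over 55% in size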
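Viability of the 2HG-overproducing fibrosarcoma line after 48 hours of compound exposure at 37 degrees C was determined by luminescence with CellTiter-Glo, and concentration-effect curves were then fitted and categorized.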
Of the large screens only hits and unclear results are named; the others gave an inactive call. Calls come from the whole dose curve; as a rule, active = well fitted curve in the direction sought with a large enough effect; inconclusive = small, poorly fitted or top-dose-only effect, or another doubt; inactive = no such curve, though single readings can be large; an effect the other way counts as inactive or inconclusive.

COc1ccc(-n2c(SCC(=O)c3ccccc3)nc3c([nH]c4ccccc43)c2=O)cc1	none (no result: HT1080 IDH1KD tx, HT1080NT lethal)
COc1ccc(C2CC(=O)N(Cc3ccc(C)cc3)c3c2c(C)nn3-c2nc(C)cc(C)n2)c(OC)c1 (stereo not drawn)	TDP1 cell CPT inconclusive (no result: HT1080 IDH1KD tx, HT1080NT lethal)
CC1(C(=O)NS(=O)(=O)C2CC2)CCN(C(=O)CSc2ccccc2)C1 (stereo not drawn)	none
N#CCCN(C(=O)COC(=O)c1cccc(S(=O)(=O)N2CCCCCC2)c1)c1ccc(F)cc1	KB-V1 MDR tox 13µM
CCOC(=O)/C(C#N)=C1/SC(CC)C(=O)N1c1ccc(Br)cc1 (stereo not drawn)	KB-V1 MDR tox 8.2µM
CSCCC(NC(=O)COc1ccccc1)C(=O)NCCOc1ccc(C)cc1 (stereo not drawn)	none (no result: KB-3-1 cytotox, KB-V1 MDR tox)
O=C(COC(=O)C12CC3CC(CC(Cl)(C3)C1)C2)Nc1ccc2[nH]c(=O)[nH]c2c1	none
COc1ccc(CN2C(=O)c3ccccc3C(/C=N\OCc3ccc(C)cc3)C2=O)cc1 (stereo not drawn)	KB-3-1 cytotox 21µM, TDP1 cell CPT 21µM, KB-V1 MDR tox inconclusive, DT40 TDP1 no CPT 21µM
COc1ccc(N2C(=O)CC(Sc3nc4ccccc4s3)C2=O)cc1 (stereo not drawn)	TDP1 cell CPT 2.91µM, DT40 TDP1 no CPT 3.66µM
C=Cc1ccc(Cn2c(SCC(=O)N3CCN(c4ccc(F)cc4)CC3)nc3ccccc32)cc1	TDP1 cell CPT 23µM, DT40 TDP1 no CPT inconclusive (no result: HT1080 IDH1KD tx, HT1080NT lethal)
O=S(=O)(Nc1ccc(O)c2ccccc12)c1cccs1	KB-3-1 cytotox inconclusive, TDP1 cell CPT 2.1µM, KB-V1 MDR tox inconclusive, DT40 TDP1 no CPT 4.6µM, HT1080 IDH1KD tx 21µM, HT1080NT lethal 26µM
CC(C)(C)OC(=O)N[C@@H](CCCCNC(=O)OCc1ccccc1)c1nnc([C@H](CCCCNC(=O)OCc2ccccc2)NC(=O)OC(C)(C)C)o1	TDP1 cell CPT inconclusive, DT40 TDP1 no CPT inconclusive
Cc1c(Cl)cccc1NC(=S)N1CCN(Cc2ccc3c(c2)OCO3)CC1	none
Cc1ccc(NC2CCCCC2NS(=O)(=O)c2ccccc2)c(C)c1 (stereo not drawn)	TDP1 cell CPT inconclusive
O=C(Nc1ccc([N+](=O)[O-])cc1)C(c1ccccc1)c1ccccc1	TDP1 cell CPT 18µM, KB-V1 MDR tox inconclusive, DT40 TDP1 no CPT 18µM
COc1ccc(-c2csc3nc(-c4ccc(F)cc4)oc(=O)c23)cc1OC	TDP1 cell CPT inconclusive (no result: HT1080 IDH1KD tx, HT1080NT lethal)
COC(=O)c1cnc(Nc2nc(C(N)Cc3ccc(OC)cc3)cs2)nc1C(F)(F)F (stereo not drawn)	TDP1 cell CPT inconclusive, DT40 TDP1 no CPT inconclusive, HT1080 IDH1KD tx inconclusive, HT1080NT lethal 23.1µM
CN(CC(=O)Nc1ccc(Cl)c(C(F)(F)F)c1)C(=O)C1(c2ccccc2)CC1	TDP1 cell CPT inconclusive, DT40 TDP1 no CPT 16µM
CCOC(=O)c1c(NC(C)=O)sc2c1CCC(C=NCCCN(CC)CC)=C2Sc1ccccc1	KB-3-1 cytotox inconclusive, TDP1 cell CPT 15µM, KB-V1 MDR tox 16µM, DT40 TDP1 no CPT 13µM, HT1080 IDH1KD tx inconclusive, HT1080NT lethal inconclusive
CCN(CC)CCn1c2ccccc2c(=O)c2c(O)ccc(O)c21	TDP1 cell CPT 7.3µM, DT40 TDP1 no CPT 21µM
Cc1ccc2cccnc2c1NC(=S)NC(=O)c1ccccc1	TDP1 cell CPT inconclusive, KB-V1 MDR tox 15µM, HT1080 IDH1KD tx inconclusive, HT1080NT lethal 11µM
